Paper PMC4336329 (PLoS ONE, 2015)
Out of some 310,000 compounds screened, about 14,000 (4.5%) showed an effect of 50% or more. Effects have a minus sign here. The full list was thinned out, with strong results kept by preference.

Biological target: human ether-à-go-go-related gene (hERG) potassium channel (human, UniProt Q12809)
Assay: primary screen, population patch clamp on CHO cells stably expressing hERG; higher = less effect of the substance
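Also: peak tail current of the secondary pulse compared with the same well before compound.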

human ether-à-go-go-related gene (hERG) potassium channel, sequence (Q12809 whole entry, looked up): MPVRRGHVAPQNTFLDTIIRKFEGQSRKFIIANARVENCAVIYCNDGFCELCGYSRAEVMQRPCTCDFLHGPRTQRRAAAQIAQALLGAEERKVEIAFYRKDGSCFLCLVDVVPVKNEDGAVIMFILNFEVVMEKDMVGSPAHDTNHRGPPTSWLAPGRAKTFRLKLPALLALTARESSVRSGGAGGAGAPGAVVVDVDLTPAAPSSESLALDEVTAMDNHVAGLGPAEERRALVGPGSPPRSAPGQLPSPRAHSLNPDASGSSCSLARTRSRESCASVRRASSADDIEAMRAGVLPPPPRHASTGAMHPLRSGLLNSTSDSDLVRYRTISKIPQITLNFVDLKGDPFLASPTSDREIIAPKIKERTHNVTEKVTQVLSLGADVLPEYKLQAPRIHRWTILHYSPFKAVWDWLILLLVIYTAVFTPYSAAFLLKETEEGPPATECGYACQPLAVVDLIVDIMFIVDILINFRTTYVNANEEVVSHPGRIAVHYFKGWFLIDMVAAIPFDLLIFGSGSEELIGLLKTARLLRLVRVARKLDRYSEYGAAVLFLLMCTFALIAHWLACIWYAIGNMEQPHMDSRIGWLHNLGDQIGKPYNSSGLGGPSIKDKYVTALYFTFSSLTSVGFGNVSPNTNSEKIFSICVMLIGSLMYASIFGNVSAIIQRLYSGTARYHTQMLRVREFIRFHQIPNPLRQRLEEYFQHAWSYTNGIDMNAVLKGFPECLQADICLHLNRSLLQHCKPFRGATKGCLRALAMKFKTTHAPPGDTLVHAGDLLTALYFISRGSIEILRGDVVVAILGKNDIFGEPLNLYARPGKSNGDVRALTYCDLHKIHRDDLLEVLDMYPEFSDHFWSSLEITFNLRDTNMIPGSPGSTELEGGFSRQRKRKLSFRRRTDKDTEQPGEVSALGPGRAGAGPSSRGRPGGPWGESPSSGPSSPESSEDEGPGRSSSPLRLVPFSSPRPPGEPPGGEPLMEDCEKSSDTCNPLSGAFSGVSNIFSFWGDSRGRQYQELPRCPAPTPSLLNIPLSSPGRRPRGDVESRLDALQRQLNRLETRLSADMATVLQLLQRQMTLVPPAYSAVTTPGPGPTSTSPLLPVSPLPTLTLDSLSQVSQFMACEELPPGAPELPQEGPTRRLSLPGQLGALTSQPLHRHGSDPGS

| SMILES | hERG current change (%, negative = inhibition) at 10uM |
| --- | --- |
| CCOc1ccc2[nH]c3c(NCCCOC)ncnc3c2c1 | -10% |
| O=C(c1ccccc1F)N1CCN(c2ccc([N+](=O)[O-])cc2-n2cccc2)CC1 | -23.1% |
| C=CCc1ccccc1OCC(O)CN1CCN(c2ccccc2F)CC1.Cl (stereo not shown) | -40.9% |
| COc1ccc2c(CC(=O)NCCN3C(=O)S/C(=C\c4cccnc4)C3=O)coc2c1 | -9.62% |
| O=c1c(-c2nnc(SCc3ccc(Cl)cc3)o2)cccn1Cc1ccccc1 | -46.2% |
| Cc1cc(NC(=O)c2c(-c3ccccc3Cl)noc2C)no1 | 5.88% |
| COCC(=O)N1CCCC(C(=O)c2ccc3c4c(cccc24)CC3)C1 (stereo not shown) | -21.2% |
| COc1ccc(/C=C2\Sc3ccc(C(=O)N4CCOCC4)cc3N(C)C2=O)cc1 | -15.3% |
| CC(C)(C)c1ccc(C(=O)N2CCC(NC(=O)c3ccccc3)CC2)cc1 | -1.48% |
| CCc1cc(C(c2ccccc2OC)N2CCOCC2)c(NC(=O)c2ccccc2)s1 (stereo not shown) | 21.3% |
| O=C(NC1CC1)c1sccc1-n1cccc1 | 8.56% |
| CC1=C(C(=O)N2CCCCCC2)C2(CCC(C)CC2)OC1=O (stereo not shown) | 2.11% |
| NCCNc1ccc2nnnn2n1 | 38.7% |
| COc1ccc(Nc2ncnc3c2c(C)c(C)n3CCCN(C)C)cc1 | -32.7% |
| Cc1ccc(-n2nc3c(c2NC(=O)CC(C)C)CS(=O)(=O)C3)c(C)c1 | 25% |
| O=C(c1ccc2c(=O)n3c(nc2c1)CCCCC3)N1CCCCC1 | 17.5% |
| CCOC(=O)c1cc2c(=O)n3ccccc3nc2n(C(C)C)c1=NC(=O)c1c(-c2ccccc2Cl)noc1C | 24.3% |
| COc1cccc(NC(=O)COc2ccc(C(=O)N3CCN(C)CC3)cc2)c1 | 15.8% |
| O=[N+]([O-])c1ccccc1S(=O)(=O)NCc1ccc(F)cc1 | 7.19% |
| O=C(N/C(=C\c1ccccc1)C(=O)N1CCCCCC1)c1ccccc1 | 15.2% |
| CC(=O)Nc1ccc(S(=O)(=O)Nc2ccc3c(c2)OCCO3)cc1Cl | 15.5% |
| CCN(CC)c1ccc(/C=N/NC(=O)c2cccc(S(=O)(=O)N3CCOCC3)c2)cc1 | -24.4% |

| SMILES | hERG current change (%, negative = inhibition) at 10uM |
| --- | --- |
| Cc1noc(C)c1CCC(=O)NC1CCCN(Cc2ccc(Cl)cc2)C1 (stereo not shown) | -24% |
| COc1ccc(Br)cc1-c1nc2c(c(=O)[nH]c(=O)n2Cc2ccccc2)n1C | 5.42% |
| Cc1ccc(C2(C)NC(=O)N(CC(=O)N3CCN(S(=O)(=O)c4ccc(Cl)s4)CC3)C2=O)cc1 (stereo not shown) | -58% |
| c1ccc(CCNc2ncnc3sccc23)nc1 | 26.8% |
| COc1cccc(N2CC(C(=O)Oc3ccc4ccccc4c3)CC2=O)c1 (stereo not shown) | -7.91% |
| COc1cccc(C(=O)NC2CC3CCCC(C2)N3S(=O)(=O)c2ccccc2)c1 (stereo not shown) | -75.8% |
| COc1cccc(-c2cc(C(F)(F)F)nc(-n3ccc([N+](=O)[O-])n3)n2)c1 | -6.33% |
| Cc1ccc(C(C(=O)NCc2ccco2)N(C(=O)CNC(=O)c2cccs2)c2ccc(C)cc2C)cc1 (stereo not shown) | -10.3% |
| Cc1ccc(N2CC(C(=O)N3CCN(C(=O)c4ccco4)CC3)CC2=O)cc1 (stereo not shown) | -71.7% |
| CCn1c(SCC(=O)Nc2ccc(NC(C)=O)cc2)nc2c1c(=O)n(C)c(=O)n2C | 24.7% |
| O=C(c1ccccc1F)N(Cc1cccs1)C1CCS(=O)(=O)C1 (stereo not shown) | 21.9% |
| O=C(NCCc1ccc(Cl)cc1)/C(=C/c1cccnc1)NC(=O)c1ccccc1 | -70.9% |
| Cc1cccc2c1cnn2C(=O)CCC(=O)N1CCC(C)CC1 | -14.1% |
| O=C1CC(c2cc(-c3ccccc3)no2)C1 | -9.96% |
| CC(C)(C)CC(C)(C)NCC(O)COCCOc1ccc(Br)cc1.Cl (stereo not shown) | -32.8% |
| CCn1cnc2sc(C(=O)N(Cc3ccc(N(C)C)cc3)Cc3ccco3)c(C)c2c1=O | -22.2% |
| O=C(Nc1ccnn1C1CCN(Cc2ccc(Cl)cc2)CC1)C1CCCC1 | -63.6% |
| O=C(N/C(=C\c1ccc(Cl)cc1)C(=O)N1CCOCC1)c1ccco1 | -31.4% |
| CCC1CCc2c(sc(NC(=O)C3c4ccccc4Oc4ccccc43)c2C(N)=O)C1 (stereo not shown) | 2.02% |
| O=C(CCN1C(=O)[C@@H]2Cc3ccccc3CN2C1=O)NCc1ccc(Cl)cc1 | -64.2% |
| CC(=O)N(CCc1cccc(C)c1)Cc1cc2cc(C)ccc2[nH]c1=O | -5.71% |
| CC1CC(C)CN(C(=S)SCc2nc(N)nc(Nc3ccccc3)n2)C1 (stereo not shown) | -6.04% |

| SMILES | hERG current change (%, negative = inhibition) at 10uM |
| --- | --- |
| O=C(COC(=O)Cc1cccc2ccccc12)Nc1ccccc1-c1ccccc1 | 9.26% |
| CN(CCCCCCCCC(=O)/C=N/O)Cc1ccccc1.Cl | -58.4% |
| COc1ccc(CC(=O)NCC2CCCN(Cc3ccc(OC(F)(F)F)cc3)C2)cc1 (stereo not shown) | -63.7% |
| CC(=O)N1CCOc2ccc(S(=O)(=O)NCCc3ccc(S(N)(=O)=O)cc3)cc21 | 12.2% |
| O=C(C[n+]1ccccc1)N1c2ccccc2Sc2ccccc21.[Cl-] | 20.7% |
| O=C(NC1CCC(O)CC1)c1cccc2cccnc12 (stereo not shown) | 7.2% |
| O=C(N/N=C/c1ccc[nH]1)c1ccccc1OCc1ccccc1Cl | -25.5% |
| CCC(=O)N1CCN(c2ccc(NC(=O)c3ccc(Br)o3)cc2)CC1 | -26.9% |
| O=[N+]([O-])c1ccc(Cc2ccncc2)cc1 | -26.9% |
| CN(C)S(=O)(=O)c1cccc(NC(=S)N/N=C/C(c2ccccc2)c2ccccc2)c1 | 1.1% |
| O=c1[nH]c2ccccc2nc1C(Cl)c1ccccc1 (stereo not shown) | 2.52% |
| Cc1ccc(OCCn2c(NC(=O)c3ccco3)nc3ccccc32)cc1 | -5.24% |
| COc1ccc(NC(=O)c2noc(C(C)C)c2[N+](=O)[O-])cc1 | 6.44% |
| Cc1cccc(-c2nc(S(=O)(=O)c3ccc(F)cc3)c(NCCCN3CCOCC3)o2)c1 | -69.4% |
| CCc1cc(C(=O)c2ccc(OC)cc2)c(NC(=O)CN2CCCCC2)s1 | 5% |
| CCOC(=O)c1cnc2ccc(C(=O)OC)cc2c1NCCc1ccc(OC)c(OC)c1 | -3.95% |
| O=C(Nc1cc(S(=O)(=O)N2CCCCC2)ccc1Cl)c1ccc(F)cc1 | -8.99% |
| O=C(CN(C1CCCCC1)S(=O)(=O)c1ccc(Cl)cc1)N1CCOCC1 | -59.5% |
| O=C(NCc1ccco1)c1ccc(Cn2cc([N+](=O)[O-])cn2)o1 | -10.3% |
| CCOC(=O)c1c(NC(=O)c2cccs2)sc(C(=O)N(C)C)c1C | -10.9% |
| O=C(N/N=C/c1cccs1)C1CC(=O)N(c2ccccc2)C1 (stereo not shown) | -8.24% |
| Cc1ccc(-n2c(SCC(=O)Nc3ccc4cn[nH]c4c3)nnc2-c2ccco2)cc1 | -62.4% |

| SMILES | hERG current change (%, negative = inhibition) at 10uM |
| --- | --- |
| COc1ccc(/C=C/C2=NN(C)C(=O)CC2)cc1 | 13.4% |
| CN1C(=O)C(CC(=O)Nc2ccccc2F)N(NC(=O)c2ccc(Br)cc2)C1=S (stereo not shown) | 6.5% |
| Cc1ccc2c(ccc(=S)n2C)c1 | 22.1% |
| CC(C)C(c1nnnn1Cc1ccc2c(c1)OCO2)N1CCN(c2ccccc2)CC1 (stereo not shown) | 23.1% |
| CC1(c2ccccc2)NC(=O)N(CC(=O)Nc2cc3c(cc2Br)OCCO3)C1=O (stereo not shown) | -8.6% |
| COc1ccc(CN(C)CCc2ccccn2)cc1OC.O=C(O)C(=O)O | -5.06% |
| Br.NC1(N)OC(CN2C(=O)c3ccccc3C2=O)CS1 (stereo not shown) | -5.75% |
| CCc1nnc(NC(=O)C2CC(=O)N(CCc3ccc(F)cc3)C2)s1 (stereo not shown) | 4.54% |
| Cc1c(C(=O)NCc2ccccc2CN2CCCC2)oc2c(F)cccc12 | -70.5% |
| O=C(CC1SC(=O)N(Cc2ccccc2)C1=O)Nc1nccs1 (stereo not shown) | 3.22% |
| O=C1CCN(CCCc2ccccc2)CCN1[C@H](CO)Cc1ccccc1 | -40.6% |
| Cn1c(N2CCN(C(=O)Nc3ccc(F)cc3)CC2)nc2ccccc21 | -55.8% |
| Nc1cc(C(=O)OCC(=O)N2CCOCC2)ccc1Cl | 17.8% |
| O=C(Nc1ccccc1O)c1ccc(C(=O)c2ccccc2)o1 | 11.2% |
| O=C1CCC(CCC(=O)N2CCCC(C(=O)c3ccc4c5c(cccc35)CC4)C2)=NN1 (stereo not shown) | -54.4% |
| Cc1c(C(=O)OCC(=O)N(C)CC(=O)Nc2ccc(F)cc2)oc2ccccc12 | 14.3% |
| C/C(=N/NS(=O)(=O)c1ccc(C)cc1C)c1ccc2c(c1)OCO2 | -2.58% |
| Cc1nc2sccn2c(=O)c1CCN1CCC(=C(c2ccccc2)c2ccc(F)cc2)CC1 | -78% |
| CCn1c(NCc2cc(OC)c(OC)c(OC)c2)nc2ccccc21.Cl | -25.3% |
